Test results from paper PMC7862700, “An all-to-all approach to the identification of sequence-specific readers for epigenetic DNA modifications on cytosine”.

Each sequence was assayed against T1, FEV (Homo sapiens, UniProt Q99581 1-238) (assay: DAPPL (digital affinity profiling via proximity ligation, sequencing); 10 mM Tris-HCl pH 7.5, 50 mM NaCl, 1 mM DTT, 4% glycerol, room temperature, 30 min; GST-TFs on glutathione beads, 16-mer random dsDNA library, 0.1% formaldehyde crosslink after washing; high values mean tight binding). Settings: protein: recombinant; tags: N-terminal GST; dsDNA, one strand shown.
T1 sequence: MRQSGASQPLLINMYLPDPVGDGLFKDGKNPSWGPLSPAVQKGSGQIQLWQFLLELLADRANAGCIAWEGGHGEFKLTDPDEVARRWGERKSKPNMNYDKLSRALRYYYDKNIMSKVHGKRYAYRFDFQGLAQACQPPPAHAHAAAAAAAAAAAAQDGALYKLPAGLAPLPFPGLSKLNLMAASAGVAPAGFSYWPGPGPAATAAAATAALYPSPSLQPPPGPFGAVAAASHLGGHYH
Outline: (§1)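 Human transcription factors were made in yeast as GST fusions, captured on glutathione beads and barcoded with DNA. With a tag-only sample included, the pool was incubated with 200 nmole of a random double-stranded 16-mer DNA library in Tris/NaCl/DTT/glycerol buffer at room temperature for 30 min, then crosslinked with 0.1% formaldehyde after washing, ligated by proximity, amplified and sequenced. For binding signal, each hexamer's read frequency for a factor is divided by its frequency for the tag-only sample.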

Sequence	binding signal
GATGAA	1.13 fold enrichment (6-mer frequency, TF over GST control)
TGCGTA	1.06 fold enrichment (6-mer frequency, TF over GST control)
CTTGTT	1.15 fold enrichment (6-mer frequency, TF over GST control)
TATCTG	1.15 fold enrichment (6-mer frequency, TF over GST control)
TCGTAC	1.13 fold enrichment (6-mer frequency, TF over GST control)
GAAAAC	1.08 fold enrichment (6-mer frequency, TF over GST control)
ACTCGC	1.14 fold enrichment (6-mer frequency, TF over GST control)
GGATCC	1.16 fold enrichment (6-mer frequency, TF over GST control)
GCTCGT	1.06 fold enrichment (6-mer frequency, TF over GST control)
CCTGGG	1.05 fold enrichment (6-mer frequency, TF over GST control)
CTCGGT	1.01 fold enrichment (6-mer frequency, TF over GST control)
TCTGTA	1.24 fold enrichment (6-mer frequency, TF over GST control)
AAGCAC	1.23 fold enrichment (6-mer frequency, TF over GST control)
CACGCG	1.16 fold enrichment (6-mer frequency, TF over GST control)
CGCTAG	1.06 fold enrichment (6-mer frequency, TF over GST control)
ACACGA	1.1 fold enrichment (6-mer frequency, TF over GST control)
CACTGG	1.07 fold enrichment (6-mer frequency, TF over GST control)

Sequence	binding signal
TAAGCC	1.15 fold enrichment (6-mer frequency, TF over GST control)
ACCGTC	1.17 fold enrichment (6-mer frequency, TF over GST control)
GCACGA	1.09 fold enrichment (6-mer frequency, TF over GST control)
CCACAA	1.15 fold enrichment (6-mer frequency, TF over GST control)
GAAAAA	1.09 fold enrichment (6-mer frequency, TF over GST control)
AAGCAA	1.05 fold enrichment (6-mer frequency, TF over GST control)
ATCATA	1.07 fold enrichment (6-mer frequency, TF over GST control)
CATGAA	1.03 fold enrichment (6-mer frequency, TF over GST control)
CTCCAT	1.36 fold enrichment (6-mer frequency, TF over GST control)
ATGCTG	1.06 fold enrichment (6-mer frequency, TF over GST control)
CTGGGT	1.06 fold enrichment (6-mer frequency, TF over GST control)
TTACGA	1.11 fold enrichment (6-mer frequency, TF over GST control)
TCCACC	1.3 fold enrichment (6-mer frequency, TF over GST control)
TGCCGA	1.11 fold enrichment (6-mer frequency, TF over GST control)
ACTCGA	1.29 fold enrichment (6-mer frequency, TF over GST control)
TGAAAA	1.06 fold enrichment (6-mer frequency, TF over GST control)
AACAGC	1.14 fold enrichment (6-mer frequency, TF over GST control)

These sequences were tested against ETV5 (Homo sapiens, UniProt P41161 1-510) in the same assay as above. Settings: protein: recombinant; tags: N-terminal GST; dsDNA, one strand shown.
Outline: as §1

Sequence of ETV5 (P41161 whole entry): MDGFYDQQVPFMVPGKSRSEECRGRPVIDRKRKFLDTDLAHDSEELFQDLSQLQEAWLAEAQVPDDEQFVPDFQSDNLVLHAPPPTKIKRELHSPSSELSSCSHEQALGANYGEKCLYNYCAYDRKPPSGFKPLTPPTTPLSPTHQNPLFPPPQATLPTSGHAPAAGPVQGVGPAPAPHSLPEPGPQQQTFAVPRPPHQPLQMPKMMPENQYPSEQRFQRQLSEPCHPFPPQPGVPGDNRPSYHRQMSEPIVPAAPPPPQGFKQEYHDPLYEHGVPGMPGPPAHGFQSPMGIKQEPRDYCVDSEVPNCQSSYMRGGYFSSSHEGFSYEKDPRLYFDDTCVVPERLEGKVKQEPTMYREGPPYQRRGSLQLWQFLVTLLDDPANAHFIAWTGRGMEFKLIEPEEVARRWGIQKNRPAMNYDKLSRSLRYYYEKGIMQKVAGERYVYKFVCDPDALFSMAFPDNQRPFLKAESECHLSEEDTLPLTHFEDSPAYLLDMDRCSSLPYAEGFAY

Sequence	binding signal
GATGAA	1.13 fold enrichment (6-mer frequency, TF over GST control)
TGCGTA	1.12 fold enrichment (6-mer frequency, TF over GST control)
TGGGTT	1.06 fold enrichment (6-mer frequency, TF over GST control)
CTTGTT	1.22 fold enrichment (6-mer frequency, TF over GST control)
TCGACG	1.17 fold enrichment (6-mer frequency, TF over GST control)
TATCTG	1.15 fold enrichment (6-mer frequency, TF over GST control)
TCGTAC	1.13 fold enrichment (6-mer frequency, TF over GST control)
GAAAAC	1.13 fold enrichment (6-mer frequency, TF over GST control)
ACTCGC	1.15 fold enrichment (6-mer frequency, TF over GST control)
GGATCC	1.17 fold enrichment (6-mer frequency, TF over GST control)
GCTCGT	1.17 fold enrichment (6-mer frequency, TF over GST control)
CCTGGG	1.05 fold enrichment (6-mer frequency, TF over GST control)
AAAGGT	1.05 fold enrichment (6-mer frequency, TF over GST control)
CTCGGT	1.1 fold enrichment (6-mer frequency, TF over GST control)
TCTGTA	1.19 fold enrichment (6-mer frequency, TF over GST control)
AAGCAC	1.12 fold enrichment (6-mer frequency, TF over GST control)
CACGCG	1.04 fold enrichment (6-mer frequency, TF over GST control)
CGCTAG	1.02 fold enrichment (6-mer frequency, TF over GST control)
ACACGA	1.15 fold enrichment (6-mer frequency, TF over GST control)
TGCGTT	1.07 fold enrichment (6-mer frequency, TF over GST control)

Sequence	binding signal
CACTGG	1.13 fold enrichment (6-mer frequency, TF over GST control)
TAAGCC	1.12 fold enrichment (6-mer frequency, TF over GST control)
TGGTAG	1.07 fold enrichment (6-mer frequency, TF over GST control)
ACCGTC	1.12 fold enrichment (6-mer frequency, TF over GST control)
GCACGA	1.15 fold enrichment (6-mer frequency, TF over GST control)
CCACAA	1.19 fold enrichment (6-mer frequency, TF over GST control)
GAAAAA	1.13 fold enrichment (6-mer frequency, TF over GST control)
AAGCAA	1.11 fold enrichment (6-mer frequency, TF over GST control)
ATCATA	1.09 fold enrichment (6-mer frequency, TF over GST control)
CATGAA	1.07 fold enrichment (6-mer frequency, TF over GST control)
CTCCAT	1.43 fold enrichment (6-mer frequency, TF over GST control)
TCCACG	1.04 fold enrichment (6-mer frequency, TF over GST control)
ATGCTG	1.13 fold enrichment (6-mer frequency, TF over GST control)
CTGGGT	1.05 fold enrichment (6-mer frequency, TF over GST control)
TTACGA	1.07 fold enrichment (6-mer frequency, TF over GST control)
TCCACC	1.16 fold enrichment (6-mer frequency, TF over GST control)
TGCCGA	1.19 fold enrichment (6-mer frequency, TF over GST control)
ACTCGA	1.27 fold enrichment (6-mer frequency, TF over GST control)
TGAAAA	1.02 fold enrichment (6-mer frequency, TF over GST control)
AACAGC	1.09 fold enrichment (6-mer frequency, TF over GST control)

The sequences below were run against HSF1 (Homo sapiens, UniProt Q00613 1-529) in the same assay as above. Settings: protein: recombinant; tags: N-terminal GST; chain copies: 3; dsDNA, one strand shown.
Outline: as §1

Sequence of HSF1 (Q00613 whole entry): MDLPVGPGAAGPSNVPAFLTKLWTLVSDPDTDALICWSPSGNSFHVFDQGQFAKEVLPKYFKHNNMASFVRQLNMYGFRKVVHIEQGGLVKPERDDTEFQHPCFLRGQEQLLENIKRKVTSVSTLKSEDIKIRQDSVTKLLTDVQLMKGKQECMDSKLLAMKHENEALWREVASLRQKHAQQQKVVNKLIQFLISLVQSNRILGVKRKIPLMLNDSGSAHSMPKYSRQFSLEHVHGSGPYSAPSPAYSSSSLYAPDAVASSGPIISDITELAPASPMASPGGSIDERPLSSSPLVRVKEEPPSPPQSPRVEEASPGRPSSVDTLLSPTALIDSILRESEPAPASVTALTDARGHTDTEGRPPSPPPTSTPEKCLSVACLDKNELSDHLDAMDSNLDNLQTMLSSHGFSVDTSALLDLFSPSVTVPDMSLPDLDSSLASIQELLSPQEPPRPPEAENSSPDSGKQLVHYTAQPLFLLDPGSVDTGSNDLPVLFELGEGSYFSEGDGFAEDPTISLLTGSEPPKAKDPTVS

Sequence	binding signal
GATGAA	1.21 fold enrichment (6-mer frequency, TF over GST control)
TGCGTA	1.06 fold enrichment (6-mer frequency, TF over GST control)
TGGGTT	1.03 fold enrichment (6-mer frequency, TF over GST control)
CTTGTT	1.09 fold enrichment (6-mer frequency, TF over GST control)
TCGACG	1.15 fold enrichment (6-mer frequency, TF over GST control)
TATCTG	1.36 fold enrichment (6-mer frequency, TF over GST control)
TCGTAC	1.06 fold enrichment (6-mer frequency, TF over GST control)
GAAAAC	1.08 fold enrichment (6-mer frequency, TF over GST control)
ACTCGC	1.1 fold enrichment (6-mer frequency, TF over GST control)
GGATCC	1.04 fold enrichment (6-mer frequency, TF over GST control)
GCTCGT	1.07 fold enrichment (6-mer frequency, TF over GST control)
CCTGGG	1.01 fold enrichment (6-mer frequency, TF over GST control)
AAAGGT	1.02 fold enrichment (6-mer frequency, TF over GST control)
CTCGGT	1.04 fold enrichment (6-mer frequency, TF over GST control)
TCTGTA	1.31 fold enrichment (6-mer frequency, TF over GST control)
AAGCAC	1.04 fold enrichment (6-mer frequency, TF over GST control)
CACGCG	1.1 fold enrichment (6-mer frequency, TF over GST control)
CGCTAG	1.29 fold enrichment (6-mer frequency, TF over GST control)
ACACGA	1.02 fold enrichment (6-mer frequency, TF over GST control)
TGCGTT	1 fold enrichment (6-mer frequency, TF over GST control)

Sequence	binding signal
CACTGG	1.16 fold enrichment (6-mer frequency, TF over GST control)
TAAGCC	2.07 fold enrichment (6-mer frequency, TF over GST control)
TGGTAG	1.06 fold enrichment (6-mer frequency, TF over GST control)
ACCGTC	1.13 fold enrichment (6-mer frequency, TF over GST control)
GCACGA	1.04 fold enrichment (6-mer frequency, TF over GST control)
CCACAA	1.1 fold enrichment (6-mer frequency, TF over GST control)
GAAAAA	1.41 fold enrichment (6-mer frequency, TF over GST control)
AAGCAA	1.04 fold enrichment (6-mer frequency, TF over GST control)
ATCATA	1.16 fold enrichment (6-mer frequency, TF over GST control)
CATGAA	1.05 fold enrichment (6-mer frequency, TF over GST control)
CTCCAT	1.21 fold enrichment (6-mer frequency, TF over GST control)
TCCACG	1.15 fold enrichment (6-mer frequency, TF over GST control)
ATGCTG	1.02 fold enrichment (6-mer frequency, TF over GST control)
CTGGGT	1.04 fold enrichment (6-mer frequency, TF over GST control)
TTACGA	1.46 fold enrichment (6-mer frequency, TF over GST control)
TCCACC	1.13 fold enrichment (6-mer frequency, TF over GST control)
TGCCGA	1.07 fold enrichment (6-mer frequency, TF over GST control)
ACTCGA	1.99 fold enrichment (6-mer frequency, TF over GST control)
TGAAAA	1.14 fold enrichment (6-mer frequency, TF over GST control)
AACAGC	1 fold enrichment (6-mer frequency, TF over GST control)
